Assay results taken from the supplement of paper PMC8975748.
Where a name gives a salt, the structure may show the parent alone. ± gives the standard deviation of the averaged measurements.

How the values were obtained:
[1] = tested on: Saccharomyces cerevisiae BY4741 SeMeCo community; assay: mean cell size (pixel area) (pixels); higher = larger cells; conditions: 10 µM; 24 h; SM minimal medium
Method in brief: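 Mean cell pixel area per well was measured in a four-plasmid fluorescent community of Saccharomyces cerevisiae BY4741, where every plasmid complements one auxotrophy and carries a fluorescent marker. Cells from an overnight preculture at OD600 = 1.0 were diluted to OD600 = 0.3 and dispensed at 70 µl into 384-well plates acoustically predosed with drug to a final 10 µM in SM medium. Incubation lasted 24 h, followed by paraformaldehyde fixation, automated confocal imaging and analysis in Harmony. Reported figures are averaged over 3 replicates. Same SeMeCo high-content imaging drug screen: Selleck FDA-approved drugs at 10 µM, 24 h in SM medium, 384-well plates, 3 replicates.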

[2] = tested on: Saccharomyces cerevisiae BY4741 SeMeCo community; assay: z-score of prototroph abundance vs DMSO median; higher = larger share of this subpopulation than in DMSO controls; conditions: 10 µM; 24 h; SM minimal medium; subpopulation (auxotrophy): Prototroph
Method in brief: (§1)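 Automated confocal microscopy of paraformaldehyde-fixed cells was used to follow a Saccharomyces cerevisiae BY4741 community carrying four plasmids, each restoring one auxotrophy and encoding a distinct fluorescent protein. The community was pre-grown overnight to OD600 1.0, diluted to 0.3, and added at 70 µl to 384-well plates acoustically predosed with library drugs (10 µM final) for 24 h of growth in minimal SM medium. Single-auxotroph fluorescent strains set thresholds and autofluorescence correction, and each subpopulation's abundance was scored as a z-score against the vehicle-well median.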

[3] = tested on: Saccharomyces cerevisiae BY4741 SeMeCo community; assay: z-score of subpopulation abundance vs DMSO median, subpopulation auxotrophic for M; higher = larger share of this subpopulation than in DMSO controls; conditions: 10 µM; 24 h; SM minimal medium; subpopulation (auxotrophy): M
Method in brief: as §1

[4] = tested on: Saccharomyces cerevisiae BY4741 SeMeCo community; assay: z-score of subpopulation abundance vs DMSO median, subpopulation auxotrophic for L; higher = larger share of this subpopulation than in DMSO controls; conditions: 10 µM; 24 h; SM minimal medium; subpopulation (auxotrophy): L
Method in brief: as §1

[5] = tested on: Saccharomyces cerevisiae BY4741 SeMeCo community; assay: z-score of subpopulation abundance vs DMSO median, subpopulation auxotrophic for H; higher = larger share of this subpopulation than in DMSO controls; conditions: 10 µM; 24 h; SM minimal medium; subpopulation (auxotrophy): H
Method in brief: as §1

[6] = tested on: Saccharomyces cerevisiae BY4741 SeMeCo community; assay: z-score of subpopulation abundance vs DMSO median, subpopulation auxotrophic for LU; higher = larger share of this subpopulation than in DMSO controls; conditions: 10 µM; 24 h; SM minimal medium; subpopulation (auxotrophy): LU
Method in brief: as §1

[7] = tested on: Saccharomyces cerevisiae BY4741 SeMeCo community; assay: z-score of subpopulation abundance vs DMSO median, subpopulation auxotrophic for LM; higher = larger share of this subpopulation than in DMSO controls; conditions: 10 µM; 24 h; SM minimal medium; subpopulation (auxotrophy): LM
Method in brief: as §1

[8] = tested on: Saccharomyces cerevisiae BY4741 SeMeCo community; assay: z-score of subpopulation abundance vs DMSO median, subpopulation auxotrophic for HM; higher = larger share of this subpopulation than in DMSO controls; conditions: 10 µM; 24 h; SM minimal medium; subpopulation (auxotrophy): HM
Method in brief: as §1

[9] = tested on: Saccharomyces cerevisiae BY4741 SeMeCo community; assay: z-score of subpopulation abundance vs DMSO median, subpopulation auxotrophic for HU; higher = larger share of this subpopulation than in DMSO controls; conditions: 10 µM; 24 h; SM minimal medium; subpopulation (auxotrophy): HU
Method in brief: as §1

[10] = tested on: Saccharomyces cerevisiae BY4741 SeMeCo community; assay: z-score of subpopulation abundance vs DMSO median, subpopulation auxotrophic for UM; higher = larger share of this subpopulation than in DMSO controls; conditions: 10 µM; 24 h; SM minimal medium; subpopulation (auxotrophy): UM
Method in brief: as §1

[11] = tested on: Saccharomyces cerevisiae BY4741 SeMeCo community; assay: z-score of subpopulation abundance vs DMSO median, subpopulation auxotrophic for HL; higher = larger share of this subpopulation than in DMSO controls; conditions: 10 µM; 24 h; SM minimal medium; subpopulation (auxotrophy): HL
Method in brief: as §1

[12] = tested on: Saccharomyces cerevisiae BY4741 SeMeCo community; assay: z-score of subpopulation abundance vs DMSO median, subpopulation auxotrophic for HLU; higher = larger share of this subpopulation than in DMSO controls; conditions: 10 µM; 24 h; SM minimal medium; subpopulation (auxotrophy): HLU
Method in brief: as §1

[13] = tested on: Saccharomyces cerevisiae BY4741 SeMeCo community; assay: z-score of subpopulation abundance vs DMSO median, subpopulation auxotrophic for HLM; higher = larger share of this subpopulation than in DMSO controls; conditions: 10 µM; 24 h; SM minimal medium; subpopulation (auxotrophy): HLM
Method in brief: as §1

[14] = tested on: Saccharomyces cerevisiae BY4741 SeMeCo community; assay: z-score of subpopulation abundance vs DMSO median, subpopulation auxotrophic for HUM; higher = larger share of this subpopulation than in DMSO controls; conditions: 10 µM; 24 h; SM minimal medium; subpopulation (auxotrophy): HUM
Method in brief: as §1

[15] = tested on: Saccharomyces cerevisiae BY4741 SeMeCo community; assay: z-score of subpopulation abundance vs DMSO median, subpopulation auxotrophic for LUM; higher = larger share of this subpopulation than in DMSO controls; conditions: 10 µM; 24 h; SM minimal medium; subpopulation (auxotrophy): LUM
Method in brief: as §1

[16] = tested on: Saccharomyces cerevisiae BY4741 SeMeCo community; assay: z-score of subpopulation abundance vs DMSO median, subpopulation auxotrophic for HLUM; higher = larger share of this subpopulation than in DMSO controls; conditions: 10 µM; 24 h; SM minimal medium; subpopulation (auxotrophy): HLUM
Method in brief: as §1

[17] = tested on: Saccharomyces cerevisiae BY4741 SeMeCo community; assay: z-score of subpopulation abundance vs DMSO median, subpopulation auxotrophic for U; higher = larger share of this subpopulation than in DMSO controls; conditions: 10 µM; 24 h; SM minimal medium; subpopulation (auxotrophy): U
Method in brief: as §1

| Compound | mean cell size [1] | z-score of prototroph abundance [2] | z-score of subpopulation abundance [3] | z-score of subpopulation abundance [4] | z-score of subpopulation abundance [5] | z-score of subpopulation abundance [6] | z-score of subpopulation abundance [7] | z-score of subpopulation abundance [8] | z-score of subpopulation abundance [9] | z-score of subpopulation abundance [10] | z-score of subpopulation abundance [11] | z-score of subpopulation abundance [12] | z-score of subpopulation abundance [13] | z-score of subpopulation abundance [14] | z-score of subpopulation abundance [15] | z-score of subpopulation abundance [16] | z-score of subpopulation abundance [17] |
| --- | --- | --- | --- | --- | --- | --- | --- | --- | --- | --- | --- | --- | --- | --- | --- | --- | --- |
| CC(C)[C@H](N)C(=O)OCCOCn1cnc2c(=O)nc(N)[nH]c21 [Valaciclovir HCl] | 12.3 ± 0.16 | 0.5 | -0.55 | -0.06 | -0.62 | -0.13 | -0.74 | -0.81 | 0.53 | 0.08 | -0.27 | -0.75 | -0.27 | 0.37 | -0.29 | -0.14 |  |
| C[C@H](Nc1ncnc2nc[nH]c12)c1cc2cccc(Cl)c2c(=O)n1-c1ccccc1 [Duvelisib (IPI-145, INK1197)] | 12.37 ± 0.1 |  | -0.39 | 1.3 | 0.93 | 1.28 | 0.42 | -0.47 | -0.03 | -0.3 | 0.33 | 0.95 | 0.18 | -0.67 | 0.56 | 0.98 | 0.89 |
| Cc1nc2n(c(=O)c1CCN1CCC(c3noc4cc(F)ccc34)CC1)CCCC2O (stereo unspecified) [Paliperidone] | 12 ± 0.24 | 0.1 | 0.41 | -0.99 | -0.95 | -0.02 | -0.14 | 0.04 | 0.19 | 0.49 | -1.06 | -0.96 | -1.03 | 0.09 |  | -0.53 | 0.75 |
| CCOC(=O)c1ccc(O)cc1 [Ethylparaben] | 12.5 ± 0.25 | -1.38 | -0.6 | -0.33 | -0.25 | 0.65 | -0.67 | -0.62 | 1.78 |  | -0.54 | -0.25 | 0.26 | 0.44 | 0.63 | 1.8 | 1.83 |
| COc1ccc2cc(C(=O)O)ccc2c1 [6-Methoxy-2-naphthoic acid] | 13.4 ± 0.15 | 2.36 | -2.65 | 0.27 | 2.01 | -1.63 | -1.51 | 0.22 | -0.63 | -3.74 | 0.89 | 0.62 | 3.71 | -1.83 |  | 1.63 | -1.91 |
| CCCCOc1cc(C(=O)NCCN(CC)CC)c2ccccc2n1 [Dibucaine HCl] | 12.3 ± 0.24 | 0.15 | -0.03 | -0.47 | -0.92 | -0.21 | 0.03 | -0.88 | -0.13 | 0.1 | -1.25 | -0.62 | -0.03 | 0.03 |  | -0.06 | 0.46 |
| Cc1cc(NS(=O)(=O)c2ccc(N)cc2)no1 [Sulfamethoxazole sodium] | 12.3 ± 0.35 | -0.28 | 0.79 | -0.95 | -0.82 | 0.09 | -1.48 | -0.51 | 0.96 |  | -1.13 | -1.18 | -0.73 | 1.03 |  | -0.74 | 0.7 |
| CCN(CC)CCNC(=O)c1cc(Cl)c(N)cc1OC [Metoclopramide HCl] | 12.4 ± 0.31 | 0.83 | 1.12 | -0.18 | -1.04 | -1.25 | 0.33 | 1.14 | -0.72 |  | 0.1 | -0.43 | -0.58 | -1.06 | -0.48 | -0.49 | -1.06 |
| COc1ccnc(C[S+]([O-])c2nc3cc(-n4cccc4)ccc3[nH]2)c1C (stereo unspecified) [Ilaprazole] | 12.6 ± 0.45 | -0.51 | -0.98 | 2.44 | 4.64 | 0 | 0.85 | 0.96 | -0.45 |  | 3.84 | 0.92 | 1.1 | -1.45 | -0.52 | 0.68 | -1.42 |
| CCc1cccc2c3c([nH]c12)C(CC)(CC(=O)O)OCC3 (stereo unspecified) [Etodolac] | 12.5 ± 0.19 | 1.07 | -0.55 | -0.55 | -0.66 | 0.31 | 0.26 | -0.61 | -0.8 |  | -0.44 | -0.48 | -0.82 | -0.52 |  | -0.89 | 0.62 |
| O=C(O)CCC(=O)c1ccc(-c2ccccc2)cc1 [Fenbufen] | 12.8 ± 0.18 | -0.31 | 0.67 | 0.14 | 0.71 | 1.1 | 0.1 | -0.02 | 0.87 |  | 0.57 | -0.12 | 0.59 | 0.23 | -0.23 | 0.69 | 0.32 |
| CC(C)[C@H]1CC[C@H](C(=O)N[C@H](Cc2ccccc2)C(=O)O)CC1 [Nateglinide] | 12.5 ± 0.12 |  | 1.18 | 0.26 | 0.66 | 0 | 0.32 | 0.65 | 0.06 | 0.38 | -0.02 | -0.32 | 0.89 | -0.11 | 1.15 | 0.69 | -0.59 |
| c1ccc2[nH]c(-c3cscn3)nc2c1 [Thiabendazole] | 12.3 ± 0.24 | 0.41 | 0.77 | -0.23 | -0.52 | -0.61 | 0.06 | -0.37 | -0.69 |  |  | -0.4 | -0.38 | 0.33 | 0.16 | -0.43 | -0.7 |
| CC(=O)OCC(CCn1cnc2cnc(N)nc21)COC(C)=O [Famciclovir] | 12.6 ± 0.22 | 0.55 | -0.23 | 0.46 | 0.1 | -0.41 | -0.17 | 0.41 | -0.39 |  | 0.32 | -0.67 | 1.57 | -0.82 | -0.18 | 1.06 | -0.77 |
